Legend:
PRRX1 [1] = target: PRRX1 (Homo sapiens, UniProt P54821 80-166, F113S); experiment: PBM; 200 nM protein, PBS; conditions: dsDNA, one strand shown
PRRX1 [2] = target: PRRX1 (Homo sapiens, UniProt P54821 80-166); experiment: PBM; 200 nM protein, PBS; conditions: dsDNA, one strand shown
Sequence of PRRX1 (Homo sapiens, UniProt P54821 80-166) (P54821 80-166): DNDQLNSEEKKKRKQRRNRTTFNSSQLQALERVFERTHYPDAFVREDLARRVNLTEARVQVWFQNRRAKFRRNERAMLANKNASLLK

Sequence of PRRX1 (Homo sapiens, UniProt P54821 80-166, F113S) (P54821 80-166 F113S): as the sequence (P54821 80-166) above, with F34S counted along it

Row | Sequence | binding signal (PRRX1 [1]) | binding signal (PRRX1 [2])
1 | GGACAACC | 9.36 upbm affinity estimate (log intensity, higher = more binding, comparable within an allelic series) | 9.23 upbm affinity estimate (log intensity, higher = more binding, comparable within an allelic series)
2 | GAATTATC | 10.5 upbm affinity estimate (log intensity, higher = more binding, comparable within an allelic series) | 12.9 upbm affinity estimate (log intensity, higher = more binding, comparable within an allelic series)
3 | AGCACCCT | 9.32 upbm affinity estimate (log intensity, higher = more binding, comparable within an allelic series) | 9.38 upbm affinity estimate (log intensity, higher = more binding, comparable within an allelic series)
4 | GTGTTAAC | 10.1 upbm affinity estimate (log intensity, higher = more binding, comparable within an allelic series) | 11.8 upbm affinity estimate (log intensity, higher = more binding, comparable within an allelic series)
5 | AGGTTTAA | 10.1 upbm affinity estimate (log intensity, higher = more binding, comparable within an allelic series) | 11.4 upbm affinity estimate (log intensity, higher = more binding, comparable within an allelic series)
6 | CCTACTTA | 10.1 upbm affinity estimate (log intensity, higher = more binding, comparable within an allelic series) | 11.6 upbm affinity estimate (log intensity, higher = more binding, comparable within an allelic series)
7 | CAAATGAG | 10.1 upbm affinity estimate (log intensity, higher = more binding, comparable within an allelic series) | 11.5 upbm affinity estimate (log intensity, higher = more binding, comparable within an allelic series)
8 | GCGGTTCC | 9.66 upbm affinity estimate (log intensity, higher = more binding, comparable within an allelic series) | 9.31 upbm affinity estimate (log intensity, higher = more binding, comparable within an allelic series)
9 | CCAGAGTC | 9.5 upbm affinity estimate (log intensity, higher = more binding, comparable within an allelic series) | 9.46 upbm affinity estimate (log intensity, higher = more binding, comparable within an allelic series)
10 | GAGGCTGC | 9.31 upbm affinity estimate (log intensity, higher = more binding, comparable within an allelic series) | 9.36 upbm affinity estimate (log intensity, higher = more binding, comparable within an allelic series)
11 | CCTGAGGC | 9.1 upbm affinity estimate (log intensity, higher = more binding, comparable within an allelic series) | 9.44 upbm affinity estimate (log intensity, higher = more binding, comparable within an allelic series)
12 | CGCGTCAG | 9.4 upbm affinity estimate (log intensity, higher = more binding, comparable within an allelic series) | 9.26 upbm affinity estimate (log intensity, higher = more binding, comparable within an allelic series)
13 | CCATGACG | 9.32 upbm affinity estimate (log intensity, higher = more binding, comparable within an allelic series) | 9.37 upbm affinity estimate (log intensity, higher = more binding, comparable within an allelic series)
14 | ACTTTATG | 10 upbm affinity estimate (log intensity, higher = more binding, comparable within an allelic series) | 10.9 upbm affinity estimate (log intensity, higher = more binding, comparable within an allelic series)
15 | CGTCACCC | 9.47 upbm affinity estimate (log intensity, higher = more binding, comparable within an allelic series) | 9.31 upbm affinity estimate (log intensity, higher = more binding, comparable within an allelic series)
16 | AGGTCTTG | 9.4 upbm affinity estimate (log intensity, higher = more binding, comparable within an allelic series) | 9.41 upbm affinity estimate (log intensity, higher = more binding, comparable within an allelic series)

Row | Sequence | binding signal (PRRX1 [1]) | binding signal (PRRX1 [2])
17 | GCGTGCCA | 9.08 upbm affinity estimate (log intensity, higher = more binding, comparable within an allelic series) | 9.45 upbm affinity estimate (log intensity, higher = more binding, comparable within an allelic series)
18 | CAGAACCC | 9.51 upbm affinity estimate (log intensity, higher = more binding, comparable within an allelic series) | 9.39 upbm affinity estimate (log intensity, higher = more binding, comparable within an allelic series)
19 | ATTACAAC | 10.3 upbm affinity estimate (log intensity, higher = more binding, comparable within an allelic series) | 12.1 upbm affinity estimate (log intensity, higher = more binding, comparable within an allelic series)
20 | CAATTCCC | 9.81 upbm affinity estimate (log intensity, higher = more binding, comparable within an allelic series) | 11.3 upbm affinity estimate (log intensity, higher = more binding, comparable within an allelic series)
21 | CCCCAATA | 9.73 upbm affinity estimate (log intensity, higher = more binding, comparable within an allelic series) | 11 upbm affinity estimate (log intensity, higher = more binding, comparable within an allelic series)
22 | CGCTCCAC | 9.44 upbm affinity estimate (log intensity, higher = more binding, comparable within an allelic series) | 9.3 upbm affinity estimate (log intensity, higher = more binding, comparable within an allelic series)
23 | TCGTAACA | 10.2 upbm affinity estimate (log intensity, higher = more binding, comparable within an allelic series) | 11.3 upbm affinity estimate (log intensity, higher = more binding, comparable within an allelic series)
24 | CGACGTTA | 9.76 upbm affinity estimate (log intensity, higher = more binding, comparable within an allelic series) | 11.1 upbm affinity estimate (log intensity, higher = more binding, comparable within an allelic series)
25 | AGATATTA | 10.4 upbm affinity estimate (log intensity, higher = more binding, comparable within an allelic series) | 12.2 upbm affinity estimate (log intensity, higher = more binding, comparable within an allelic series)
26 | CATATTGG | 10 upbm affinity estimate (log intensity, higher = more binding, comparable within an allelic series) | 11.3 upbm affinity estimate (log intensity, higher = more binding, comparable within an allelic series)
27 | CTTCATTA | 10.5 upbm affinity estimate (log intensity, higher = more binding, comparable within an allelic series) | 12.8 upbm affinity estimate (log intensity, higher = more binding, comparable within an allelic series)
28 | AACCAATT | 10.4 upbm affinity estimate (log intensity, higher = more binding, comparable within an allelic series) | 12.6 upbm affinity estimate (log intensity, higher = more binding, comparable within an allelic series)
29 | CGCGGGAC | 9.43 upbm affinity estimate (log intensity, higher = more binding, comparable within an allelic series) | 9.4 upbm affinity estimate (log intensity, higher = more binding, comparable within an allelic series)
30 | GAAAGACC | 9.56 upbm affinity estimate (log intensity, higher = more binding, comparable within an allelic series) | 9.45 upbm affinity estimate (log intensity, higher = more binding, comparable within an allelic series)
31 | CCCGTACG | 9.21 upbm affinity estimate (log intensity, higher = more binding, comparable within an allelic series) | 9.33 upbm affinity estimate (log intensity, higher = more binding, comparable within an allelic series)
32 | ATCAATTC | 10.1 upbm affinity estimate (log intensity, higher = more binding, comparable within an allelic series) | 11.9 upbm affinity estimate (log intensity, higher = more binding, comparable within an allelic series)

— article PMC11006913
